Source: PubChem BioAssay
Compounds with a hit are over-represented: about 21% of the library has one in this group of screens.
DT40 TDP1 CPT – qHTS for Inhibitors of human tyrosyl-DNA phosphodiesterase 1 (TDP1): qHTS in cells in presence of CPT; chicken DT40 Tdp1-/-;hTDP1 cells + 20 nM CPT, ATP luminescence, 48 h; 420,000 tested, 12% active; AID 686979, 2013; Potency, µM (doses to about 46.2 µM), actives largely listed as inhibitors; further: nearly all actives have a fitted effect of over 55% in size
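Chicken DT40 Tdp1-/- cells complemented with human TDP1, 400 cells/well, exposed to compounds plus 20 nM camptothecin for at least 48 h at 37 C; viability read as ATP content by CellTiter-Glo luminescence.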
ELG1 DNA repair – qHTS screen for small molecules that inhibit ELG1-dependent DNA repair in human embryonic kidney (HEK293T) cells expressing luciferase-tagged ELG1. HEK293T ELG1-luciferase reporter, luminescence, 16 h; DNA damage induced by 5-fluorouridine. Potency, µM (doses to about 46.1 µM), actives largely listed as inhibitors. 330,000 tested, 2.3% active; further: nearly all actives have a fitted effect of over 55% in size
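Step one: seed 2,000 cells per well. Step two: pin-transfer compound or DMSO alongside 5-fluorouridine. Step three: incubate 16 hr, 37 °C, 5% CO2. Step four: add ONE-Glo, wait 30 min, read luminescence.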
Gal4-VP16 FLuc – VP16 counterscreen qHTS for inhibitors of ROR gamma transcriptional activity; Drosophila S2 Gal4-VP16 UAS-luciferase, luminescence, 20 h; Potency, µM (series often up to 53.6 µM), most hits filed as inhibitors; 310,000 tested, 3.5% active; AID 2546, 2010;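 further: Gal4-VP16 expression switched on by copper sulfate through the metallothionein promoter; nearly all actives have a fitted effect of over 50% in size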
DT40 TDP1 no CPT – qHTS for Inhibitors of human tyrosyl-DNA phosphodiesterase 1 (TDP1): qHTS in cells in absence of CPT; DT40 Tdp1-/- hTDP1 cells, no CPT, ATP luminescence, 48 h; 420,000 tested, 15% active; Potency, µM (series often up to 46.2 µM), most hits filed as inhibitors; further: nearly all actives have a fitted effect of over 55% in size
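Stably hTDP1-transfected Tdp1-null chicken DT40 cells were treated with library compounds minus camptothecin and grown for at least 48 hr at 37 °C, after which cellular ATP was quantified by luminescence.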
RORg inh – qHTS for inhibitors of ROR gamma transcriptional activity; Nuclear receptor ROR-gamma (Mus musculus), P51450; Drosophila S2 Gal4-RORgamma UAS-luciferase reporter, 20 h; Potency, µM (highest dose often 53.6 µM), actives largely listed as inhibitors; 310,000 tested, 5.4% active; further: nearly all actives have a fitted effect of over 60% in size
Target sequence (P51450 whole entry, looked up, the tested form may be a part): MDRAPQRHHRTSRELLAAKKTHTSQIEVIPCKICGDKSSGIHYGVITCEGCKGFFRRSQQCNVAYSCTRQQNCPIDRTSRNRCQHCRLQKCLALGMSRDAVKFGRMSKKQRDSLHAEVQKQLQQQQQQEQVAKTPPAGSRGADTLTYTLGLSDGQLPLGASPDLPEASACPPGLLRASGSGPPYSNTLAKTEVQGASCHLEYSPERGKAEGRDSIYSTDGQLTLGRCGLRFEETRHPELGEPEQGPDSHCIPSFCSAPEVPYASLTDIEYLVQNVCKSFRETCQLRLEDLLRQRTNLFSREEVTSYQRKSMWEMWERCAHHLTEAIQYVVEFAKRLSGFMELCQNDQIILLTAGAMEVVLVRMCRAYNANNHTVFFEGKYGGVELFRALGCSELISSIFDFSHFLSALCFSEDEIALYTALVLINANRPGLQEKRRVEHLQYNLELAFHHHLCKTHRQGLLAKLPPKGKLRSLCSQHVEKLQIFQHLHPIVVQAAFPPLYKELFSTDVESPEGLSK
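Schneider cells (Drosophila), stable Gal4 DBD–ROR gamma + UAS-luc; 1 hr cmpd preincubation; Cu2+ induction 700 uM final; 20 hr ambient; luminescence.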
IL1B secr inh – qHTS for Inhibitors of Inflammasome Signaling: IL-1-beta AlphaLISA Primary Screen | THP-1 LPS/ATP IL-1B secretion, AlphaLISA, 16 h; active compounds read low | activity change, % at 57.5 µM | 360,000 tested, 4.7% active; in the data active means activity change below about -50%; inconclusive means mostly about -30% to -49%
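THP-1 cells pretreated 1 hr with compounds (up to 57.5 uM final), then stimulated with LPS (250 ng/mL final) plus ATP (1.25 mM final); secreted IL-1B measured by AlphaLISA after 16 hr, decreased signal indicating inhibition.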
Each line names hits and unclear results; the compound was inactive in the other large screens. Unless noted, the call rests on the fitted dose curve; in most records, active means well fitted curve in the direction sought with a large enough effect; inconclusive means small, poorly fitted or top-dose-only effect, or another doubt; inactive means no such curve, though single readings can be large; an effect the other way counts as inactive or inconclusive.

Nc1cc(Cl)ccc1N1C(=O)CCC1=O	ELG1 DNA repair inconclusive
COc1cc(NC(=O)c2cccs2)ccc1NC(=O)c1cc2ccccc2o1	DT40 TDP1 CPT inconclusive, ELG1 DNA repair inconclusive, DT40 TDP1 no CPT 11.6µM
CCC(C)Oc1ccccc1C1CC(=O)NC2=C1C(=O)CCC2 (stereo unspecified)	DT40 TDP1 CPT 25.9µM, DT40 TDP1 no CPT inconclusive
Cc1ccc(-c2cc(C(=O)N3CCCCC3)c3ccccc3n2)cc1C	DT40 TDP1 CPT 16µM, ELG1 DNA repair inconclusive, Gal4-VP16 FLuc inconclusive, DT40 TDP1 no CPT 23µM
CC(=O)CCn1cc([N+](=O)[O-])nc1C	none
CC(=O)C12OC(C)(C)OC1CC1C3CCC4=CC(=O)C=CC4(C)C3(F)C(O)CC12C (stereo unspecified)	IL1B secr inh -57 (no result: ELG1 DNA repair, Gal4-VP16 FLuc, RORg inh)
CCOC(=O)c1[nH]c2ccccc2c1NC(=O)C(C)(C)C	none
O=C(O)CCCCCCCCc1cn(Cc2ccc(C(=O)c3ccccc3)cc2)nn1	DT40 TDP1 CPT 3.7µM, DT40 TDP1 no CPT 4.1µM
CC(C)(C)N(Cc1ccccc1)C(=O)COC(=O)CCN1C(=O)C2CC=CCC2C1=O (stereo unspecified)	none (no result: Gal4-VP16 FLuc, RORg inh)
O=C(c1ccc(-c2ccccc2Cl)o1)N1CCC1	ELG1 DNA repair inconclusive, DT40 TDP1 no CPT inconclusive (no result: Gal4-VP16 FLuc, RORg inh)
CSc1ccccc1NC(=O)CN(C)Cc1ccc(Br)cc1	DT40 TDP1 no CPT inconclusive, IL1B secr inh inconclusive
CCOC(=O)C1CCCN(C(=O)c2cc(-c3ccccc3)nc3ccccc23)C1 (stereo unspecified)	ELG1 DNA repair inconclusive
CCc1ccc(C2CC(c3ccccc3)n3ncnc3N2)cc1 (stereo unspecified)	DT40 TDP1 CPT inconclusive, RORg inh 17.8µM
CCc1ccc(NC(=O)CC2C(=O)N(c3ccc(C)cc3)C(=O)N2C2CCCC2)cc1 (stereo unspecified)	DT40 TDP1 CPT inconclusive, DT40 TDP1 no CPT 21µM (no result: ELG1 DNA repair, Gal4-VP16 FLuc, RORg inh, IL1B secr inh)
COC(=O)C1=C[C@@H](C(=O)OC)[C@@H]2C3=C(C(=O)C2(C)C)[C@H](c2ccccc2)[C@@H]2C(=O)N(c4ccccc4)C(=O)[C@@H]2[C@@H]3C1	none (no result: DT40 TDP1 CPT, ELG1 DNA repair, DT40 TDP1 no CPT, IL1B secr inh)
Cc1ccc(S(=O)(=O)N(C)C)cc1NC(=O)CSc1nc2ncc(Cl)cc2[nH]1	DT40 TDP1 CPT inconclusive, DT40 TDP1 no CPT inconclusive (no result: Gal4-VP16 FLuc, RORg inh)
CCOc1ccc(OCC)c(NC(=O)CN2CCN(c3cccc(C)c3)C(C)C2)c1 (stereo unspecified)	DT40 TDP1 CPT 15µM, ELG1 DNA repair inconclusive, DT40 TDP1 no CPT 15µM
CC1CC2(CCCCC2)Nc2c1ccc1ccccc21 (stereo unspecified)	DT40 TDP1 CPT inconclusive, DT40 TDP1 no CPT 10µM, RORg inh inconclusive
O=C(CN(Cc1ccc(F)cc1)S(=O)(=O)c1ccccc1)N1CCCCC1	DT40 TDP1 CPT inconclusive, DT40 TDP1 no CPT 16µM
CCOc1ccc(-n2c(-c3ccccc3)c[n+]3c2CCC3)cc1	DT40 TDP1 CPT 1.03µM, ELG1 DNA repair inconclusive, Gal4-VP16 FLuc 8.91µM, DT40 TDP1 no CPT 1.03µM, RORg inh inconclusive, IL1B secr inh -68.3
O=C(Nc1cccc(Cl)c1N1CCCC1)c1ccc([N+](=O)[O-])o1	IL1B secr inh -84
COc1ccc(-c2nc3ccc(NC(C)=O)cc3c(=O)n2Cc2ccccc2)cc1COc1ccc(NC(C)=O)cc1	DT40 TDP1 CPT inconclusive, DT40 TDP1 no CPT 11µM (no result: ELG1 DNA repair, Gal4-VP16 FLuc, RORg inh, IL1B secr inh)
Cc1noc(C)c1COC(=O)CCCc1nc2ccccc2s1	Gal4-VP16 FLuc 7.94µM, RORg inh inconclusive
COc1ccc(CN2C[C@@H](CO)O[C@@H](n3cnc4c(NCCO)ncnc43)C2)cc1	DT40 TDP1 CPT inconclusive (no result: ELG1 DNA repair, Gal4-VP16 FLuc, RORg inh)
Nc1c(Br)cc(Br)c2c1C(=O)c1c(cccc1S(=O)(=O)O)C2=O	DT40 TDP1 no CPT inconclusive (no result: ELG1 DNA repair, Gal4-VP16 FLuc, RORg inh)
Oc1ccc(CCc2n[nH]c(=S)n2-c2ccc(F)cc2)cc1	none
CC(C)CN1CCCC2(CCN(C(=O)c3cccn3C)CC2)C1	none (no result: ELG1 DNA repair, IL1B secr inh)
C=CCN=C1N[C@@H](c2ccccc2)C(C(=O)OC)=C(C)N1CCOC	none
CCN1/C(=C/c2ccc3ccccc3[n+]2CC)C=Cc2ccccc21	DT40 TDP1 CPT 1.64µM, ELG1 DNA repair inconclusive, Gal4-VP16 FLuc 2.82µM, DT40 TDP1 no CPT 1.46µM, RORg inh 8.91µM, IL1B secr inh -55.3
CCOC(=O)c1c(C)[nH]c(N=Nc2ccccc2Cl)c1C	DT40 TDP1 CPT inconclusive, ELG1 DNA repair inconclusive, DT40 TDP1 no CPT inconclusive, RORg inh inconclusive
CCn1nc(C(=O)NC2=NCCS2)c2ccccc2c1=O	none
CCOc1cc(C)c(-c2onc(C(F)(F)F)c2-c2csc(C)n2)c(O)c1	DT40 TDP1 CPT inconclusive, Gal4-VP16 FLuc 11µM, DT40 TDP1 no CPT inconclusive, IL1B secr inh -55
